PD-1 reverse act – activators reversing PD-1 mediated T-cell inhibition, primary screen, luminescence, primary human CD4 T cells, PD-L1 beads. CellTiter-Glo 96 h. activation, % (no concentration beside the values). 29,000 tested, under 10 active. AID 2316, 2010; call rule not given here;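 further: 0% = median vehicle wells and 100% = positive control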
Shh pathway inh – Hedgehog pathway signaling inhibitors, primary screen, luminescence, Shh-LIGHT2 cells, Gli-luciferase; inhibition, % (test concentration not listed); AID 2313, 2010; Shh-LIGHT2 Gli-luciferase reporter, 30 h; 22,000 tested, 2.1% active;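 active means mean inhibition across valid replicates above about 65%, limit read from the data; inconclusive means mean under the limit, yet half or more replicates past it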;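 further: pathway switched on by Shh-conditioned medium diluted 1 in 25 in low serum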
NOMO-1 viab – NOMO-1 AML cell viability reduction, primary screen, STK33 inhibitor project, CellTiter-Glo luminescence; NOMO-1 AML viability, 72 h; inhibition, % (concentration not given with the values); 37,000 tested, 7.5% active; AID 2330, 2010; in the data active means inhibition above about 80%; inconclusive means no clear call, values can overlap the other calls
MITF inh – inhibitors of MITF, primary screen, MITF inhibitor project, cell-based, luminescence. 37,000 tested, 0.28% active. AID 2240, 2010. TRPM1 promoter luciferase, 24 h. inhibition, % (test concentration not listed); in the data active means inhibition above about 85%; inconclusive means no clear call, values can overlap the other calls; inactive means below about 68%;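 further: human melanocyte line stably carrying TRPM1 promoter luciferase reporter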
The depositor's hits bear a star; ? = inconclusive; . = not tested or not shown. A selection: hits, their analogues and other compounds. The true share with any hit is near 7.8%.

SMILES | PD-1 reverse act | Shh pathway inh | NOMO-1 viab | MITF inh
O=c1c2c3c(sc2[nH]c(=S)n1Cc1ccccc1)CCC3 | -0.1 | . | 34.0 | 11.5
CC1CC[C@]2(C(=O)OC3OC(COC4OC(CO)C(O)C(O)C4O)C(O)C(O)C3O)CC[C@]3(C(=O)O)C(=CCC4[C@@]5(C)CC[C@H](OC6OC(C)C(O)C(O)C6O)C(C)(C)C5CC[C@]43C)C2C1C (some centres not stated) | -0.7 | 32.0 | 7.2 | 18.5
Cc1c(Br)c([N+](=O)[O-])nn1CC(=O)Nc1cccnc1 | 1.5 | . | -6.6 | -5.3
CC(=O)c1ccc(NC(=O)CSc2nnc(N)s2)cc1 | -4.9 | . | 15.3 | -58.1
Cc1cc(C)c2c(=O)[nH]c(SCC(=O)NCc3ccccc3)nc2n1 | 0.6 | . | 17.1 | 7.2
COc1cccc(C(=O)COc2cccc(NC(=O)c3cccc([N+](=O)[O-])c3)c2)c1 | -1.5 | . | ? | 54.8
C[C@H]1CN([C@@H](C)CO)C(=O)c2cccc(NC(=O)Nc3ccc(C(F)(F)F)cc3)c2O[C@H]1CN(C)C(=O)Nc1ccc2c(c1)OCO2 | . | -48.8 | 92.3* | -0.9
COc1ccc(NC(=O)N(C)C[C@H]2Oc3c(NC(=O)Nc4ccc(C(F)(F)F)cc4)cccc3C(=O)N([C@H](C)CO)C[C@@H]2C)cc1 | -5.2 | -4.4 | 102.6* | -3.6
C[C@@H]1CN([C@@H](C)CO)C(=O)Cc2cc(NC(=O)Nc3ccc(C(F)(F)F)cc3)ccc2O[C@@H]1CN(C)S(=O)(=O)c1ccc(Cl)cc1 | -7.4 | 26.1 | 103.9* | 30.8
CC1(C)Cc2nc3sc4c(SCC(=O)NCc5ccco5)ncnc4c3cc2CO1 | -5.9 | . | 127.2* | -9.6
O=S(=O)(Nc1nc2ccccc2nc1Nc1ccccc1F)c1ccc(Cl)cc1 | 0.4 | 98.1* | 27.9 | 34.3
CC(C)Cc1c(O)nc(SCC(=O)NC(C)(C)C)[nH]c1=O | 0.3 | -24.4 | -5.2 | 7.3
O=C(CSc1nc(-c2ccccc2)cc(C(F)(F)F)n1)c1ccc(Br)cc1 | -0.4 | . | 15.8 | 2.6
COc1c(O[C@@H]2O[C@H](CO)[C@@H](O)[C@H](O)[C@H]2O)cc2c(c1OC)-c1ccc(SC)c(=O)cc1C(NC(C)=O)CC2 (some centres not stated) | 1.0 | -68.2 | -6.7 | 1.7
C[C@H]1CN([C@@H](C)CO)C(=O)c2cc(NC(=O)Nc3ccc(F)cc3)ccc2O[C@H]1CN(C)Cc1ccccc1 | . | . | 14.2 | -4.0
C[C@@H]1CN([C@H](C)CO)C(=O)c2cccc(NC(=O)c3ccc(-c4nccs4)cc3)c2O[C@H]1CN(C)CC1CCCCC1 | . | -14.1 | 86.6* | 19.3
CC(C)(CCO[C@@H]1O[C@H](CO[C@@H]2OC[C@@H](O)[C@H](O)[C@H]2O)[C@@H](O)[C@H](O)[C@H]1O)C[C@@H]1C(C(=O)O)=CC[C@]2(C(=O)O)C1=CCC1[C@@]3(C)CC[C@H](O[C@@H]4O[C@H](CO[C@@H]5O[C@H](CO)[C@@H](O)[C@H](O)[C@H]5O)[C@@H](O)[C@H](O)[C@H]4O)C(C)(C)C3CC[C@]12C (some centres not stated) | . | 106.4* | . | .
c1ccc2oc(CCCc3nc4ccccc4o3)nc2c1 | -0.1 | -7.5 | -13.1 | -29.7
CC1OC(OC2C(O)C(CO)OC(O[C@H]3CC[C@@]4(C)C(CC[C@]5(C)C4CC=C4C6CC(C)(C)CC[C@]6(C(=O)OC6OCC(OC7OCC(O)C(O)C7O)C(O)C6O)CC[C@]45C)C3(C)C)C2O)C(O)C(OC2OCC(O)(CO)C2O)C1O (some centres not stated) | -13.6 | 39.5 | 121.7* | -9.2
CC(=O)Oc1ccc(O)cc1 | -18.9 | 52.6 | 69.0 | 4.4
C[C@@H]1CN([C@H](C)CO)C(=O)c2cc(NC(=O)Nc3ccc(C(F)(F)F)cc3)ccc2O[C@H]1CN(C)Cc1ccc(Cl)c(Cl)c1 | -9.8 | . | 122.5* | 0.6
Cc1ccc(S(=O)(=O)NCC(=O)Nc2cccc(Cl)c2)cc1 | -1.2 | . | -5.7 | 7.0
Cc1nc2ccccc2n1CC(O)COCC1CC=CCC1 (configuration not stated) | 0.6 | . | 40.6 | 54.9
C=C(C)C(=O)O[C@H]1[C@H]2C(=C)C(=O)O[C@@H]2C[C@@H](C)[C@@H]2O[C@@H]2C(=O)[C@](C)(O)[C@@H]1OC(C)=O | -19.7 | 85.0* | 122.2* | -9.9
C[C@H](CO)N1C[C@H](C)[C@H](CN(C)Cc2ccc(Cl)c(Cl)c2)Oc2c(NC(=O)CCCCCC(=O)Nc3ccccc3N)cccc2C1=O | -0.7 | . | 113.9* | 41.3
SMILES | PD-1 reverse act | Shh pathway inh | NOMO-1 viab | MITF inh
C[C@@H]1CN([C@H](C)CO)C(=O)Cc2cc(NC(=O)Nc3ccccc3)ccc2O[C@H]1CN(C)Cc1ccc(C(F)(F)F)cc1 | 1.5 | 27.9 | 118.4* | 3.5
C[C@H](CO)N1C[C@H](C)[C@H](CN(C)S(C)(=O)=O)Oc2ccc(NC(=O)Nc3ccc(C(F)(F)F)cc3)cc2CC1=O | -1.2 | . | 98.5* | 2.3
COc1ncnc(OC)c1C | 4.9 | -39.5 | 0.5 | -4.9
C[C@H]1CN([C@@H](C)CO)C(=O)Cc2cc(NC(=O)CCCCCC(=O)Nc3ccccc3N)ccc2O[C@@H]1CN(C)Cc1ccc(C(F)(F)F)cc1 | 1.0 | . | 105.9* | 15.4
C[C@H](CO)N1C[C@H](C)[C@H](CN(C)C(=O)Nc2ccc(F)cc2)Oc2c(NC(=O)CCCCCC(=O)Nc3ccccc3N)cccc2C1=O | -0.1 | . | 23.3 | -24.7
S=c1nc(-c2ccco2)n(Cc2ccccc2)c(=S)n1C(=NCc1ccccc1)c1ccco1 | -0.6 | 11.4 | 8.3 | -4.1
COc1ccc(NC(=O)Nc2ccc(OC)c(OC)c2)cc1OC | 0.2 | 1.3 | 31.9 | 15.2
CCc1ccc(C(Nc2ccccn2)c2cc(Cl)c3cccnc3c2O)cc1 (configuration not stated) | -13.4 | . | 123.3* | ?
Cc1ccc(Oc2ccc(C)c(C)c2)cc1C | -1.3 | . | 47.6 | -29.6
C/C(=C/CO)CC[C@@H]1[C@@](C)(O)CCC2C(C)(C)CCC[C@]21C (some centres not stated) | -3.2 | -36.9 | 100.7* | 9.9
CNC1CCc2cc(OC)c(OC)c(OC)c2-c2ccc(OC)c(=O)cc21 (configuration not stated) | -21.4 | 91.5* | 97.4* | 32.5
Cc1noc(C)c1S(=O)(=O)Nc1ccc2c(c1)C(=O)N([C@@H](C)CO)C[C@H](C)[C@@H](CN(C)Cc1ccc(Cl)c(Cl)c1)O2 | -2.8 | 42.2 | -3.6 | -12.5
C[C@H]1CN([C@@H](C)CO)C(=O)c2cccc(NC(=O)Nc3ccc(C(F)(F)F)cc3)c2O[C@@H]1CN(C)C(=O)Nc1ccc(C(F)(F)F)cc1 | -3.3 | -1.3 | 88.2* | 0.0
C=C1C(=O)OC2/C=C(\CO)C(OC(C)=O)C/C=C(/C)CC(OC(=O)/C(C)=C\CO)C12 (configuration not stated) | -6.0 | 48.2 | 121.1* | -5.3
COC(=O)c1ccccc1NC(=O)C1=C(C)NC(=S)NC1c1cc(Cl)cc(OC)c1OC(C)C (configuration not stated) | -4.0 | . | 21.2 | 23.1
O=C1CSCC(=O)N1c1cccnc1 | 0.1 | -14.5 | -1.9 | 6.5
C/C=C(/C)C(=O)O[C@H]1C[C@@](C)(O)C(=O)[C@@H](OC(=O)/C(C)=C\C)[C@@]2(C)CC[C@@](O)(C(C)C)[C@H]12 | 0.5 | -10.6 | 34.4 | -10.7
Cc1ccc(C(C)C)cc1OCC(O)Cn1c(C)nc2ccccc21 (configuration not stated) | -7.6 | . | 105.5* | 54.9
COc1ccc(-c2cc(SCCN3CCOCC3)c(C#N)c(-c3ccccc3)n2)cc1 | -1.4 | ? | 29.0 | -11.5

Source: PubChem BioAssay (Broad Institute)
